# “And” between values parts separate entries of the source, which are not always exact repeats. Equal values may be shown once. Results filed as inconclusive are left out. A call without a number means that no potency is given here. More than one record can exist for a structure, and the calls need not agree. The source made the active and inactive calls. Calls follow the shape of the dose curve; as a rule, active = well fitted curve in the direction sought with a large enough effect; inconclusive = small, poorly fitted or top-dose-only effect, or another doubt; inactive = no such curve, though single readings can be large; an effect the other way counts as inactive or inconclusive.
# Tests used:
# CRL-7250 = normal cell line; experiment: Cytotoxic Profiling of Annotated Libraries Using Quantitative High-Throughput Screening (AID 1296008); conditions: Five cell lines viability, CellTiter-Glo ATP luminescence, 48-72 h; max response: stronger effect = lower value; also: nearly all actives have a fitted effect of over 60% in size; also: potency is read from the fitted curve at half-maximal effect
# Procedure, shortened: (§1)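 Cytotoxicity was measured as CellTiter-Glo ATP luminescence, read after 10 min at room temperature. Compound treatment of the cells lasted 48 or 72 hr at 37 degrees Celsius in a qHTS format.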
# HaCat [1] = experiment: as above; conditions: Five cell lines viability, CellTiter-Glo ATP luminescence, 48-72 h; max response: stronger effect = lower value
# Procedure, shortened: as §1
# KB-3-1 = experiment: as above; conditions: Five cell lines viability, CellTiter-Glo ATP luminescence, 48-72 h; max response: stronger effect = lower value
# Procedure, shortened: as §1
# NIH3T3 [2] = experiment: as above; conditions: Five cell lines viability, CellTiter-Glo ATP luminescence, 48-72 h; max response: stronger effect = lower value
# Procedure, shortened: as §1
# HACAT [3] = experiment: qHTS assay to identify novel small-molecules to repurpose for Merkel cell carcinoma treatment (AID 1296009); conditions: MCC and control cell lines, CellTiter-Glo viability, 72 h; at 44.8 µM (top of the series) unless noted; also: nearly all actives have a fitted effect of over 60% in size; also: potency is read from the fitted curve at half-maximal effect
# Procedure, shortened: (§2)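 Cell viability measured by CellTiter-Glo following 72 hr compound treatment at 37 degree celsius, with NPC and MIPE libraries tested in 8- and 11-point concentration series.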
# MCC-13 = experiment: as above; conditions: MCC and control cell lines, CellTiter-Glo viability, 72 h; series mostly up to 46 µM
# Procedure, shortened: as §2
# MCC-26 = experiment: as above; conditions: MCC and control cell lines, CellTiter-Glo viability, 72 h; series mostly up to 46 µM
# Procedure, shortened: as §2
# MKL-1 = experiment: as above; conditions: MCC and control cell lines, CellTiter-Glo viability, 72 h; series mostly up to 46 µM
# Procedure, shortened: as §2
# MKL-2 = experiment: as above; conditions: MCC and control cell lines, CellTiter-Glo viability, 72 h; series mostly up to 46 µM
# Procedure, shortened: as §2
# NIH3T3 [4] = experiment: as above; conditions: MCC and control cell lines, CellTiter-Glo viability, 72 h; at 44.8 µM (top of the series) unless noted
# Procedure, shortened: as §2
# UISO = experiment: as above; conditions: MCC and control cell lines, CellTiter-Glo viability, 72 h; series mostly up to 46 µM
# Procedure, shortened: as §2
# C33A = experiment: Primary qHTS to identify gynecologic anti-cancer compounds using libraries of approved drugs and bioactive compounds (AID 1345084); conditions: Gynecologic cancer cell panel viability, ATPlite luminescence, 48 h; series mostly up to 57.5 µM; also: nearly all actives have a fitted effect of over 55% in size; also: potency is read from the fitted curve at half-maximal effect
# Procedure, shortened: (§3)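 Cytotoxicity screen measuring ATP content by luciferase luminescence. Each compound is applied at five concentrations for 48 h at 37 C with 5% CO2.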
# CAOV3 = experiment: as above; conditions: Gynecologic cancer cell panel viability, ATPlite luminescence, 48 h; series mostly up to 57.5 µM
# Procedure, shortened: as §3
# CASKI = experiment: as above; conditions: Gynecologic cancer cell panel viability, ATPlite luminescence, 48 h; series mostly up to 57.5 µM
# Procedure, shortened: as §3
# Es-2 = experiment: as above; conditions: Gynecologic cancer cell panel viability, ATPlite luminescence, 48 h; series mostly up to 57.5 µM
# Procedure, shortened: as §3
# HEK293 = experiment: Cytotoxic Profiling of Annotated Libraries Using Quantitative High-Throughput Screening (AID 1296008); conditions: Five cell lines viability, CellTiter-Glo ATP luminescence, 48-72 h; max response: stronger effect = lower value; also: nearly all actives have a fitted effect of over 60% in size; also: potency is read from the fitted curve at half-maximal effect
# Procedure, shortened: as §1
# HEK293T = experiment: qHTS assay to identify novel small-molecules to repurpose for Merkel cell carcinoma treatment (AID 1296009); conditions: MCC and control cell lines, CellTiter-Glo viability, 72 h; at 44.8 µM (top of the series); also: nearly all actives have a fitted effect of over 60% in size; also: potency is read from the fitted curve at half-maximal effect
# Procedure, shortened: as §2
# WaGa = experiment: as above; conditions: MCC and control cell lines, CellTiter-Glo viability, 72 h; series mostly up to 46 µM
# Procedure, shortened: as §2
# TAB165 = experiment: qHTS profiling for inhibitors of Plasmodium falciparum proliferation (AID 504749); also: nearly all actives have a fitted effect of over 60% in size; conditions: P. falciparum in erythrocytes, SYBR Green DNA, 72 h; series mostly up to 28.7 µM
# Procedure, shortened: (§4)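 In a 72 h erythrocytic culture (37 C, humidified, 5% CO2) at 2.5% hematocrit and 0.3% starting parasitemia, compounds were tested; SYBR Green I in detergent lysis buffer stained parasite DNA overnight.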
# W2 = experiment: as above; conditions: P. falciparum in erythrocytes, SYBR Green DNA, 72 h; series mostly up to 28.7 µM
# Procedure, shortened: as §4
compound,measurement,setting,value
C[C@@H]1CN(Cc2ccc(F)cc2)[C@@H](C)CN1C(=O)c1cc2c(C(=O)C(=O)N(C)C)cn(C)c2cc1Cl,max response,CRL-7250,4.08% (inactive)
same,outcome,CRL-7250,inactive
same,max response,HaCat [1],-4.64% (inactive)
same,outcome,HaCat [1],inactive
same,max response,KB-3-1,6.97% (inactive) and -3.16% (inactive)
same,max response,NIH3T3 [2],1.1% (inactive)
same,outcome,NIH3T3 [2],inactive
same,outcome,HACAT [3],inactive
same,Potency,MCC-13,inactive
same,Potency,MCC-26,inactive
same,Potency,MKL-1,inactive
same,Potency,MKL-2,inactive
same,outcome,NIH3T3 [4],inactive
same,Potency,UISO,inactive
same,Potency,C33A,inactive
same,Potency,CAOV3,inactive
same,Potency,CASKI,inactive
same,Potency,Es-2,inactive
CC(C=CC1=C(C)CCCC1(C)C)=CC=CC(C)=CC(=O)O,max response,CRL-7250,-11.2% (inactive)
same,max response,HEK293,1.74% (inactive)
same,outcome,HEK293,inactive
same,outcome,HaCat [1],inactive
same,max response,KB-3-1,4.44% (inactive)
same,outcome,KB-3-1,inactive
same,max response,NIH3T3 [2],-0.0926% (inactive)
same,outcome,NIH3T3 [2],inactive
same,outcome,HACAT [3],inactive
same,outcome,HEK293T,inactive
same,Potency,MCC-13,inactive
same,Potency,MCC-26,inactive
same,Potency,MKL-1,inactive
same,Potency,MKL-2,inactive
same,outcome,NIH3T3 [4],inactive
same,Potency,UISO,inactive
same,Potency,WaGa,inactive
O=C1CCCC2=C1C(c1[nH]ncc1Cl)N=C(Nc1nc3ccccc3o1)N2 (configuration not stated),max response,CRL-7250,2.7% (inactive)
same,outcome,CRL-7250,inactive
same,max response,HaCat [1],-0.0608% (inactive)
same,outcome,HaCat [1],inactive
same,max response,KB-3-1,5.25% (inactive)
same,outcome,KB-3-1,inactive
same,max response,NIH3T3 [2],-1.09% (inactive)
same,outcome,NIH3T3 [2],inactive
same,outcome,HACAT [3],inactive
same,Potency,MCC-13,inactive
same,Potency,MCC-26,inactive
same,Potency,MKL-1,inactive
same,Potency,MKL-2,inactive
same,outcome,NIH3T3 [4],inactive
same,Potency,UISO,inactive
same,Potency,WaGa,inactive
same,Potency,C33A,inactive
same,Potency,CAOV3,inactive
same,Potency,CASKI,inactive
same,Potency,Es-2,inactive
COc1cc(Nc2ncc3c(n2)-c2ccc(Cl)cc2C(c2c(F)cccc2OC)=NC3)ccc1C(=O)O,Potency,CRL-7250,20.6 µM (active)
same,Potency,HEK293,23.1 µM (active)
same,max response,HEK293,-33.7% (inactive)
same,Potency,HaCat [1],16.4 µM (active) and 833 nM (active)
same,Potency,KB-3-1,2.09 µM (active)
same,Potency,NIH3T3 [2],7.43 µM (active)
same,Potency,MCC-26,inactive
same,Potency,MKL-2,inactive
same,Potency,UISO,inactive
same,Potency,WaGa,0.148 µM (active)
same,Potency,C33A,28.2 µM (active) and inactive
same,Potency,CAOV3,31.6 µM (active)
same,Potency,Es-2,inactive
CNC(=O)c1ccc(C)c(-n2c(C)cc(OCc3ccc(F)cc3F)c(Br)c2=O)c1,max response,CRL-7250,-9.42% (inactive)
same,Potency,HEK293,11.6 µM (active)
same,max response,HaCat [1],-14.3% (inactive)
same,outcome,HaCat [1],inactive
same,max response,KB-3-1,-4.9% (inactive)
same,max response,NIH3T3 [2],2.56% (inactive)
same,outcome,NIH3T3 [2],inactive
same,outcome,HACAT [3],inactive
same,Potency,MCC-13,inactive
same,Potency,MCC-26,inactive
same,Potency,MKL-1,inactive
same,outcome,NIH3T3 [4],inactive
same,Potency,C33A,inactive
same,Potency,CAOV3,inactive
same,Potency,CASKI,inactive
same,Potency,Es-2,inactive
c1ccc([C@H]2CN3CCSC3=N2)cc1,max response,CRL-7250,-3.88% (inactive) and 4.82% (inactive)
same,max response,HEK293,-11.1% (inactive)
same,outcome,HEK293,inactive
same,max response,HaCat [1],1.22% (inactive)
same,outcome,HaCat [1],inactive
same,max response,KB-3-1,-2.88% (inactive) and 1.89% (inactive)
same,max response,NIH3T3 [2],1.43% (inactive) and 2.53% (inactive)
same,outcome,HACAT [3],inactive
same,outcome,HEK293T,inactive
same,Potency,MCC-13,inactive
same,Potency,MCC-26,inactive
same,Potency,MKL-1,inactive
same,Potency,MKL-2,inactive
same,Potency,UISO,inactive
same,Potency,WaGa,inactive
same,Potency,C33A,inactive
same,Potency,CAOV3,inactive
same,Potency,CASKI,inactive
same,Potency,Es-2,inactive
NC(=O)c1cnccn1,Potency,TAB165,inactive
same,Potency,W2,inactive
same,max response,CRL-7250,3.02% (inactive) and 1.22% (inactive)
same,max response,HEK293,-0.963% (inactive)
same,outcome,HEK293,inactive
same,max response,HaCat [1],-6.4% (inactive)
same,outcome,HaCat [1],inactive
same,max response,KB-3-1,-14% (inactive)
same,outcome,KB-3-1,inactive
same,max response,NIH3T3 [2],3.86% (inactive) and 2.38% (inactive)
same,outcome,HACAT [3],inactive
same,outcome,HEK293T,inactive
same,Potency,MCC-13,inactive
same,Potency,MCC-26,inactive
same,Potency,MKL-1,inactive
same,Potency,MKL-2,inactive
same,Potency,UISO,inactive
same,Potency,WaGa,inactive
same,Potency,C33A,inactive
same,Potency,CAOV3,inactive
same,Potency,CASKI,inactive
same,Potency,Es-2,inactive
CC(C)NCC(O)COc1ccc(COCCOC(C)C)cc1 (configuration not stated),Potency,TAB165,inactive
same,Potency,W2,inactive
same,max response,CRL-7250,-5.09% (inactive)
same,outcome,CRL-7250,inactive
same,max response,HEK293,4.07% (inactive) and -17.2% (inactive)
same,max response,HaCat [1],-3.77% (inactive)
same,outcome,HaCat [1],inactive
same,max response,KB-3-1,14.8% (inactive) and -14.7% (inactive) and -10.9% (inactive)
same,max response,NIH3T3 [2],4.85% (inactive)
same,outcome,NIH3T3 [2],inactive
same,outcome,HACAT [3],inactive
same,Potency,MCC-13,inactive
same,Potency,MCC-26,inactive
same,Potency,MKL-1,inactive
same,Potency,MKL-2,inactive
same,outcome,NIH3T3 [4],inactive
same,Potency,UISO,inactive
same,Potency,WaGa,inactive
same,Potency,C33A,inactive
same,Potency,CAOV3,inactive
same,Potency,CASKI,inactive
same,Potency,Es-2,inactive
CC(C[N+](C)(C)C)OC(N)=O (configuration not stated),Potency,TAB165,inactive
same,Potency,W2,inactive
same,max response,CRL-7250,0.597% (inactive)
same,outcome,CRL-7250,inactive
same,max response,HEK293,3.57% (inactive)
same,outcome,HEK293,inactive
same,outcome,HaCat [1],inactive
same,max response,KB-3-1,3.39% (inactive) and 7.21% (inactive)
same,outcome,NIH3T3 [2],inactive
same,outcome,HACAT [3],inactive
same,outcome,HEK293T,inactive
same,Potency,MCC-13,inactive
same,Potency,MKL-1,inactive
same,Potency,MKL-2,inactive
same,outcome,NIH3T3 [4],inactive
same,Potency,UISO,inactive
same,Potency,WaGa,inactive
same,Potency,C33A,inactive
same,Potency,CAOV3,inactive
same,Potency,CASKI,inactive
same,Potency,Es-2,inactive
CCCCNc1cc(C(=O)O)cc(S(N)(=O)=O)c1Oc1ccccc1,Potency,TAB165,inactive
same,Potency,W2,inactive
same,max response,CRL-7250,0.377% (inactive)
same,outcome,CRL-7250,inactive
same,max response,HEK293,2.91% (inactive)
same,outcome,HEK293,inactive
same,max response,HaCat [1],2.18% (inactive)
same,outcome,HaCat [1],inactive
same,max response,KB-3-1,-8.24% (inactive) and 0.128% (inactive)
same,max response,NIH3T3 [2],1.18% (inactive)
same,outcome,NIH3T3 [2],inactive
same,outcome,HACAT [3],inactive
same,outcome,HEK293T,inactive
same,Potency,MCC-13,inactive
same,Potency,MCC-26,inactive
same,Potency,MKL-1,inactive
same,Potency,MKL-2,inactive
same,outcome,NIH3T3 [4],inactive
same,Potency,UISO,inactive
same,Potency,WaGa,inactive
same,Potency,C33A,inactive
same,Potency,CAOV3,inactive
same,Potency,CASKI,inactive
same,Potency,Es-2,inactive

# Reference: PubChem BioAssay (NCATS)
